Measurements: PubChem BioAssay (NCI)
The panel holds about 79,000 compounds, 15% with a hit somewhere; the sample as a whole holds those more often. Active and inactive are the calls of the source. No stated cut-off is given here; in the data, active means growth inhibition above about 70%; inactive means the rest.

How the values were obtained:
[1] = NCI Yeast Anticancer Drug Screen. Data for the rad52 strain (AID 147);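 further: 0% = growth of vehicle-treated control cultures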; settings: S. cerevisiae rad52 mutant growth inhibition, hits give high values
How it was run: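 Read-out: growth inhibition versus vehicle-treated controls. Cells were a DNA repair-deficient yeast strain treated with compounds.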

[2] = NCI Yeast Anticancer Drug Screen. Data for the wt1 strain (AID 149);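 further: 0% = growth of vehicle-treated wt1 cultures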; settings: S. cerevisiae wt1 strain (SPY 50644) growth inhibition, hits give high values
How it was run: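 wt1 strain grown with compound or vehicle; inhibition taken from the growth difference.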

[3] = NCI Yeast Anticancer Drug Screen. Data for the rad50EPP+ strain (AID 151);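 further: 0% = growth of vehicle-treated control cultures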; settings: S. cerevisiae rad50 mutant strain, hits give high values
How it was run: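 Growth inhibition read against vehicle controls in rad50EPP+ yeast, a strain altered in DNA damage repair, after compound exposure.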

[4] = NCI Yeast Anticancer Drug Screen. Data for the mgt1 strain (AID 153); settings: S. cerevisiae mgt1 mutant growth inhibition, hits give high values
How it was run: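 mgt1 yeast grown with test compound; read-out is growth inhibition versus vehicle-treated cultures.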

[5] = NCI Yeast Anticancer Drug Screen. Data for the rad50 strain (AID 155);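 further: 0% = growth of vehicle-only cultures of the same strain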; settings: S. cerevisiae rad50 strain growth inhibition, hits give high values
How it was run: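 DNA repair mutant yeast, compound exposure, growth read-out; inhibition is taken relative to vehicle.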

[6] = NCI Yeast Anticancer Drug Screen. Data for the mec2-1 strain (AID 157); settings: S. cerevisiae mec2-1 strain, hits give high values
How it was run: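 Yeast mec2-1 mutant treated with compound. Readout: growth inhibition vs vehicle controls.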

[7] = NCI Yeast Anticancer Drug Screen. Data for the rad14 strain (AID 159);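 further: 0% = growth of vehicle-treated control cultures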; settings: S. cerevisiae rad14 strain growth inhibition, hits give high values
How it was run: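 DNA repair-defective yeast, compound-exposed; % growth inhibition derived by comparison with vehicle-treated controls.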

[8] = NCI Yeast Anticancer Drug Screen. Data for the CLN2oe strain (AID 163);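 further: 0% = growth of vehicle-only control cultures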; settings: S. cerevisiae CLN2oe strain, hits give high values
How it was run: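 Read-out: yeast growth inhibition, expressed relative to vehicle-only controls. The strain bears an engineered cell-cycle alteration.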

[9] = NCI Yeast Anticancer Drug Screen. Data for the bub3 strain (AID 167); settings: S. cerevisiae bub3 mutant strain, hits give high values
How it was run: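 In this screen, a yeast mutant lacking normal mitotic checkpoint function is challenged with compound. Relative growth versus vehicle gives the inhibition value.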

[10] = NCI Yeast Anticancer Drug Screen. Data for the wt2 strain (AID 169);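 further: 0% = growth of vehicle-treated yeast cultures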; settings: S. cerevisiae wt2 strain growth inhibition, hits give high values
How it was run: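 Read-out: growth inhibition versus vehicle-treated control cultures after compound exposure of the yeast strain.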

[11] = NCI Yeast Anticancer Drug Screen. Data for the mlh1 strain (AID 171);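 further: 0% = growth of vehicle-treated control cultures of the same strain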; settings: S. cerevisiae mlh1 strain growth inhibition, hits give high values
How it was run: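 Read-out: growth inhibition versus vehicle controls. Strain: engineered yeast with a defined DNA repair or cell cycle defect, compound-treated.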

[12] = NCI Yeast Anticancer Drug Screen. Data for the rad18 strain (AID 177); settings: S. cerevisiae rad18 mutant growth inhibition, hits give high values
How it was run: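 Readout: growth inhibition vs vehicle controls. Cells: genetically altered yeast strain, DNA repair defect.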

[13] = NCI Yeast Anticancer Drug Screen. Data for the sgs1 mgt1 strain (AID 161);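 further: 0% = growth of cultures given vehicle only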; settings: S. cerevisiae sgs1 mgt1 strain, hits give high values
How it was run: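 Test agents were incubated with a DNA-repair-mutant yeast strain. Growth was then read and compared against vehicle-treated controls.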

[14] = NCI Yeast Anticancer Drug Screen. Data for the cln2 rad14 strain (AID 165);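 further: 0% = growth equal to vehicle treated cultures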; settings: S. cerevisiae cln2 rad14 strain, hits give high values
How it was run: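 cln2 rad14 yeast strain; compound exposure; growth inhibition read vs vehicle controls.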

[15] = NCI Yeast Anticancer Drug Screen. Data for the sgs1 strain (AID 173);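 further: 0% = growth of vehicle-only control cultures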; settings: S. cerevisiae sgs1 mutant, hits give high values
How it was run: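 Read-out: yeast growth inhibition relative to vehicle controls, following compound exposure of a strain with a defined DNA repair/cell cycle alteration.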

[16] = NCI Yeast Anticancer Drug Screen. Data for the mlh1 rad18 strain (AID 175); settings: S. cerevisiae mlh1 rad18 strain growth inhibition, hits give high values
How it was run: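 Yeast w/ defined DNA-repair lesions; compound exposure; growth vs vehicle controls → % inhibition.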

[17] = at 5.0 µM (retest, dose inferred, filed as 0.5)
[18] = at 50.0 µM (retest, dose inferred, filed as 5.0)

Measured: growth inhibition

CC1CCN(CCC(=O)c2ccc(Cl)cc2)CC1
inactive: [1]; at 1.2 µM 4% | [1]; at 3.7 µM 8% | [1]; at 11.0 µM 28% | [1]; at 33.0 µM 41% | [1]; at 100.0 µM 53% | [2]; at 1.2 µM -1% | [2]; at 3.7 µM -1% | [2]; at 11.0 µM -1% | [2]; at 33.0 µM 7% | [2]; at 100.0 µM 16% | [3]; at 1.2 µM -1% | [3]; at 3.7 µM -1% | [3]; at 11.0 µM -1% | [3]; at 33.0 µM -2% | [3]; at 100.0 µM -7% | [4]; at 1.2 µM -1% | [4]; at 3.7 µM 4% | [4]; at 11.0 µM 20% | [4]; at 33.0 µM 35% | [4]; at 100.0 µM 52% | [5]; at 1.2 µM 12% | [5]; at 3.7 µM 19% | [5]; [17] 5% | [5]; at 11.0 µM 32% | [5]; at 33.0 µM 52% | [5]; [18] 36% | [5]; at 100.0 µM 56% | [6]; at 1.2 µM 0% | [6]; at 3.7 µM 1% | [6]; [17] 9% | [6]; at 11.0 µM 3% | [6]; at 33.0 µM 17% | [6]; [18] 37% | [6]; at 50.0 µM 29.1% | [6]; at 100.0 µM 27% | [7]; at 1.2 µM 19% | [7]; at 3.7 µM 36% | [7]; at 11.0 µM 33% | [7]; at 33.0 µM 39% | [7]; at 100.0 µM 45% | [8]; at 1.2 µM 8% | [8]; at 3.7 µM 17% | [8]; at 11.0 µM 36% | [8]; at 33.0 µM 49% | [8]; at 100.0 µM 55% | [9]; at 1.2 µM 1% | [9]; at 3.7 µM 6% | [9]; [17] 18% | [9]; at 11.0 µM 11% | [9]; at 33.0 µM 24% | [9]; [18] 50% | [9]; at 100.0 µM 31% | [10]; at 1.2 µM 0% | [10]; at 3.7 µM 1% | [10]; at 11.0 µM 18% | [10]; at 33.0 µM 5% | [10]; at 100.0 µM 21% | [11]; at 1.2 µM 2% | [11]; at 3.7 µM 14% | [11]; at 11.0 µM 26% | [11]; at 33.0 µM 26% | [11]; at 100.0 µM 40% | [12]; at 1.2 µM 5% | [12]; at 3.7 µM 18% | [12]; at 11.0 µM 17% | [12]; at 33.0 µM 28% | [12]; at 100.0 µM 42%
active: [5]; at 50.0 µM 77.5% | [9]; at 50.0 µM 81.7%

CCCN(CCC)CC(O)c1cc(-c2ccc(Cl)cc2)nc2c(C)c(Cl)ccc12 (centres undefined)
inactive: [1]; at 1.2 µM -2% | [1]; at 3.7 µM 2% | [2]; at 1.2 µM -1% | [2]; at 3.7 µM -3% | [3]; at 1.2 µM -2% | [3]; at 3.7 µM 1% | [4]; at 1.2 µM -2% | [4]; at 3.7 µM -3% | [5]; at 1.2 µM -3% | [5]; at 3.7 µM 7% | [5]; [17] 34% | [6]; at 1.2 µM -6% | [6]; at 3.7 µM -8% | [6]; [17] 9% | [7]; at 1.2 µM -2% | [7]; at 3.7 µM 13% | [13]; [17] 36% | [8]; at 1.2 µM -3% | [8]; at 3.7 µM -3% | [14]; [17] 9% | [10]; at 1.2 µM -3% | [10]; at 3.7 µM -7% | [11]; at 1.2 µM -3% | [11]; at 3.7 µM -2% | [15]; at 1.2 µM -2% | [15]; at 3.7 µM 3% | [16]; [17] 27% | [12]; at 1.2 µM -4% | [12]; at 3.7 µM -5%
active: [1]; at 11.0 µM 98% | [1]; at 33.0 µM 96% | [1]; at 100.0 µM 93% | [2]; at 11.0 µM 98% | [2]; at 33.0 µM 98% | [2]; at 100.0 µM 97% | [3]; at 11.0 µM 85% | [3]; at 33.0 µM 96% | [3]; at 100.0 µM 96% | [4]; at 11.0 µM 99% | [4]; at 33.0 µM 98% | [4]; at 100.0 µM 96% | [5]; at 11.0 µM 98% | [5]; at 33.0 µM 96% | [5]; [18] 95% | [5]; at 50.0 µM 98.4% | [5]; at 100.0 µM 93% | [6]; at 11.0 µM 99% | [6]; at 33.0 µM 98% | [6]; [18] 98% | [6]; at 50.0 µM 98.9% | [6]; at 100.0 µM 96% | [7]; at 11.0 µM 99% | [7]; at 33.0 µM 98% | [7]; at 100.0 µM 97% | [13]; [18] 97% | [13]; at 50.0 µM 98.5% | [8]; at 11.0 µM 97% | [8]; at 33.0 µM 98% | [8]; at 100.0 µM 94% | [14]; [18] 93% | [14]; at 50.0 µM 97.6% | [10]; at 11.0 µM 99% | [10]; at 33.0 µM 97% | [10]; at 100.0 µM 96% | [11]; at 11.0 µM 99% | [11]; at 33.0 µM 98% | [11]; at 100.0 µM 95% | [15]; at 11.0 µM 98% | [15]; at 33.0 µM 97% | [15]; at 100.0 µM 95% | [16]; [18] 96% | [16]; at 50.0 µM 98.7% | [12]; at 11.0 µM 98% | [12]; at 33.0 µM 96% | [12]; at 100.0 µM 94%
